ChEMBL document CHEMBL1961873, “Compounds: GSK PKIS; Assays: Nanosyn kinase panel” (2012)

Key:
[1] = biological target: Protein kinase C gamma type (Homo sapiens) (UniProt P05129); settings: at 1 µM;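 further: each value is an averaged percent inhibition of the enzyme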
[2] = biological target: T1, Protein kinase C iota type (Homo sapiens) (UniProt P41743); settings: at 0.1 µM
T1 sequence (whole entry): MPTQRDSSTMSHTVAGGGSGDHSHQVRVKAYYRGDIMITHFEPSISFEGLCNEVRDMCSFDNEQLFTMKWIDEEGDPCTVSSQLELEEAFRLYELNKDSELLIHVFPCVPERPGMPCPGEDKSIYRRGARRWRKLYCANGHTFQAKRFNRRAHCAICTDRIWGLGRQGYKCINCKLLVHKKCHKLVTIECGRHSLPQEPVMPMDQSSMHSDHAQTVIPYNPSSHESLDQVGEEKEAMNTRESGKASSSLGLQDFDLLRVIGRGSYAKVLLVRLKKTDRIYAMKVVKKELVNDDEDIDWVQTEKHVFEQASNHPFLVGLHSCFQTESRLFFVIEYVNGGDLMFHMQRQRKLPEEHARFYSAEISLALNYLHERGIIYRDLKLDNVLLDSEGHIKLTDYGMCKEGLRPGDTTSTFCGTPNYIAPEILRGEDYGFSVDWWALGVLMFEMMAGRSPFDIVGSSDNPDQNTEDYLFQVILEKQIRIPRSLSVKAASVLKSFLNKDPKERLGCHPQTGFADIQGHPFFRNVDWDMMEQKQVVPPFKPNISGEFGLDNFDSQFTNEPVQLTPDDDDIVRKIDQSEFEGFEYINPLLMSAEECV

[3] = biological target: T1, Protein kinase C iota type (Homo sapiens); settings: at 1 µM
[4] = biological target: Protein kinase C theta type (Homo sapiens) (UniProt Q04759); settings: at 0.1 µM
[5] = biological target: Protein kinase C theta type (Homo sapiens) (UniProt Q04759); settings: at 1 µM
[6] = biological target: Protein kinase C beta type (Homo sapiens) (UniProt P05771); settings: at 0.1 µM
[7] = biological target: Protein kinase C beta type (Homo sapiens) (UniProt P05771); settings: at 1 µM
[8] = biological target: T2, Serine/threonine-protein kinase D1 (Homo sapiens) (UniProt Q15139); settings: at 0.1 µM
T2 sequence (whole entry): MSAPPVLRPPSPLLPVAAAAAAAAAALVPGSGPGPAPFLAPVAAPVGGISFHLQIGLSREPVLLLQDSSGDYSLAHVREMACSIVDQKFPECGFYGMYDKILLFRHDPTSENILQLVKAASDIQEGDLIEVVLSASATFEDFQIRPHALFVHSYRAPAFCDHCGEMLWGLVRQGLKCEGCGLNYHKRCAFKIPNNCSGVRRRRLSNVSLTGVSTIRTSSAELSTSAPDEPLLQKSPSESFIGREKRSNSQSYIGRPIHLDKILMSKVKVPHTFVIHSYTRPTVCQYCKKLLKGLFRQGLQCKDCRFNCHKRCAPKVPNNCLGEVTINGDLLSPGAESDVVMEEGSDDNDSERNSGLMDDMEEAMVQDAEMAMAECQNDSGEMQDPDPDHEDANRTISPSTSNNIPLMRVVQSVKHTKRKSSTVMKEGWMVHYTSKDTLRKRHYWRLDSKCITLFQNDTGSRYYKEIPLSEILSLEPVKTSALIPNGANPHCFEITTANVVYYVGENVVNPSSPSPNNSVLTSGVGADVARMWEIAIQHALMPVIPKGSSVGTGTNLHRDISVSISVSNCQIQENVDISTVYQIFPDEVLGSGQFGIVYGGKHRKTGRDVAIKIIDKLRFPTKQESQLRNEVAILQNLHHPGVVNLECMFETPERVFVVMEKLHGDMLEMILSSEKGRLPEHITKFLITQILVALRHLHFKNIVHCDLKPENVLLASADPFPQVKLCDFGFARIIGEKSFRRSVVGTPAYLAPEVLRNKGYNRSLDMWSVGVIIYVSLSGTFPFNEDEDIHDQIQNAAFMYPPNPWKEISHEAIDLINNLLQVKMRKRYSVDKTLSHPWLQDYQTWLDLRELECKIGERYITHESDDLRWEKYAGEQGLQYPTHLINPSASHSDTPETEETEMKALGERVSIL

[9] = biological target: T2, Serine/threonine-protein kinase D1 (Homo sapiens); settings: at 1 µM
[10] = biological target: T3, Serine/threonine-protein kinase D2 (Homo sapiens) (UniProt Q9BZL6); settings: at 0.1 µM
T3 sequence (whole entry): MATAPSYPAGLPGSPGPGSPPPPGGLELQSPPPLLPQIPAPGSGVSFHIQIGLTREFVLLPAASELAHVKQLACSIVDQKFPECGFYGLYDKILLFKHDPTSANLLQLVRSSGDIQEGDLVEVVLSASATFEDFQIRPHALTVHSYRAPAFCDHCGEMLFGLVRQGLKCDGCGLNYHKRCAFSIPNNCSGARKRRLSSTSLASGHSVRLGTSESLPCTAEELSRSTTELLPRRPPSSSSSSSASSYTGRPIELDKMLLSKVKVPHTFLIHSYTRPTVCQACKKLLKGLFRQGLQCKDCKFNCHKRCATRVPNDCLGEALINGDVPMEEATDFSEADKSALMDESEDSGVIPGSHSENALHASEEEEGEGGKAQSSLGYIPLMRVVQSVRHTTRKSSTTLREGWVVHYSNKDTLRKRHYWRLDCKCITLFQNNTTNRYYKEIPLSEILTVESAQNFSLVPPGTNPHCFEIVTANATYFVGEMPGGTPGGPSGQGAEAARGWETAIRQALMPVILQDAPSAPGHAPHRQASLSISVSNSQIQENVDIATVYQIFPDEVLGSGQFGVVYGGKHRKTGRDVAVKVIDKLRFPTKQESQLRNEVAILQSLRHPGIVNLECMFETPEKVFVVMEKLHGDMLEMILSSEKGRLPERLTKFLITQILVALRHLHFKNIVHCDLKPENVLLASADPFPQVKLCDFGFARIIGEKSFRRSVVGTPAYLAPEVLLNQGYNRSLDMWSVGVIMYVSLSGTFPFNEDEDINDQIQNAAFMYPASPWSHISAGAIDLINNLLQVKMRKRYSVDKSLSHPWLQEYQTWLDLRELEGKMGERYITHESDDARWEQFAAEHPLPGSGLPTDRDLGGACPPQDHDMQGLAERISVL

[11] = biological target: T3, Serine/threonine-protein kinase D2 (Homo sapiens); settings: at 1 µM
[12] = biological target: T4, Serine/threonine-protein kinase D3 (Homo sapiens) (UniProt O94806); settings: at 0.1 µM
T4 sequence (whole entry): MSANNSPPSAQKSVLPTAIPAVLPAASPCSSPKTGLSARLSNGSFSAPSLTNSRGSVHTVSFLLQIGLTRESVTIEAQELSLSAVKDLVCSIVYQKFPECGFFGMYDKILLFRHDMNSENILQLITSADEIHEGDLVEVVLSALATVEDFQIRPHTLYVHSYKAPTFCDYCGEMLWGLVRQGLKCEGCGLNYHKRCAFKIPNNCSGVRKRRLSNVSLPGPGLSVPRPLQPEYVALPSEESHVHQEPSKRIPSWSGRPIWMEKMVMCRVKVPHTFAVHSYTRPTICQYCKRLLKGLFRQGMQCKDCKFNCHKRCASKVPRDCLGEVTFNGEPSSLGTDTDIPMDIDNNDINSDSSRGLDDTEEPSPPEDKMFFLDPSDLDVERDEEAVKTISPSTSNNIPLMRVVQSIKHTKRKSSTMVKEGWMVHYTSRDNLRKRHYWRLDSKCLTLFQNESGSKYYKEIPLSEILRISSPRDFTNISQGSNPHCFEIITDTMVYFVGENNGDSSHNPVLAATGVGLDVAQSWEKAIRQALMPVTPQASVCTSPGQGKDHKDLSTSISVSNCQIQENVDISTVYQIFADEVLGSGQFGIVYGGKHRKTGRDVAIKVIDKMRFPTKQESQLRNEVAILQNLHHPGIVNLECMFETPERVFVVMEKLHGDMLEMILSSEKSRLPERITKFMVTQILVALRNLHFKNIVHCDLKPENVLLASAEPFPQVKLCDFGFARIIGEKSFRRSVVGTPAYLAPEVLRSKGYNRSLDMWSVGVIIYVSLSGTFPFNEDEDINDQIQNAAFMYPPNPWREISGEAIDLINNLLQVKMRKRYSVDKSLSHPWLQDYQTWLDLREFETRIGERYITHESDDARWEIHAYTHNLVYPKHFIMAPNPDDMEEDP

[13] = biological target: T4, Serine/threonine-protein kinase D3 (Homo sapiens); settings: at 1 µM
[14] = biological target: T5, cGMP-dependent protein kinase 1 (Homo sapiens) (UniProt Q13976); settings: at 0.1 µM
T5 sequence (whole entry): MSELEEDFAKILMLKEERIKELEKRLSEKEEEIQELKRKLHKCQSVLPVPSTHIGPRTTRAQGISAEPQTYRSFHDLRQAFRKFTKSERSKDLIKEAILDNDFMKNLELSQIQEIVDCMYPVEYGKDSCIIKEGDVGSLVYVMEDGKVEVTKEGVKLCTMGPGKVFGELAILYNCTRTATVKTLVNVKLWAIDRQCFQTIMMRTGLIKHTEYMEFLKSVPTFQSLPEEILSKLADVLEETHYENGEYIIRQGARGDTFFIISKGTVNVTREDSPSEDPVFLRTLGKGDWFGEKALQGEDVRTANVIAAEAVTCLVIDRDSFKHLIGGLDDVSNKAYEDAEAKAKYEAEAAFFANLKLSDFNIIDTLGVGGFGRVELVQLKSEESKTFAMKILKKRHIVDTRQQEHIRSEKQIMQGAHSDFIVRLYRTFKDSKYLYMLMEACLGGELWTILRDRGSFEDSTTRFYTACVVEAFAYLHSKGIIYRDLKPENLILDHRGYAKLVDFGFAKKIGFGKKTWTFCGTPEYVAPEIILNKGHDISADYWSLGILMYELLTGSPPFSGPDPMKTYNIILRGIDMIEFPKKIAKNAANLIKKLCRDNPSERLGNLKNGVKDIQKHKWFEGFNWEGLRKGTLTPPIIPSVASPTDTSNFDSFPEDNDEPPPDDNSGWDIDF

[15] = biological target: T5, cGMP-dependent protein kinase 1 (Homo sapiens); settings: at 1 µM
[16] = biological target: T6, cGMP-dependent protein kinase 2 (Homo sapiens) (UniProt Q13237); settings: at 0.1 µM
T6 sequence (whole entry): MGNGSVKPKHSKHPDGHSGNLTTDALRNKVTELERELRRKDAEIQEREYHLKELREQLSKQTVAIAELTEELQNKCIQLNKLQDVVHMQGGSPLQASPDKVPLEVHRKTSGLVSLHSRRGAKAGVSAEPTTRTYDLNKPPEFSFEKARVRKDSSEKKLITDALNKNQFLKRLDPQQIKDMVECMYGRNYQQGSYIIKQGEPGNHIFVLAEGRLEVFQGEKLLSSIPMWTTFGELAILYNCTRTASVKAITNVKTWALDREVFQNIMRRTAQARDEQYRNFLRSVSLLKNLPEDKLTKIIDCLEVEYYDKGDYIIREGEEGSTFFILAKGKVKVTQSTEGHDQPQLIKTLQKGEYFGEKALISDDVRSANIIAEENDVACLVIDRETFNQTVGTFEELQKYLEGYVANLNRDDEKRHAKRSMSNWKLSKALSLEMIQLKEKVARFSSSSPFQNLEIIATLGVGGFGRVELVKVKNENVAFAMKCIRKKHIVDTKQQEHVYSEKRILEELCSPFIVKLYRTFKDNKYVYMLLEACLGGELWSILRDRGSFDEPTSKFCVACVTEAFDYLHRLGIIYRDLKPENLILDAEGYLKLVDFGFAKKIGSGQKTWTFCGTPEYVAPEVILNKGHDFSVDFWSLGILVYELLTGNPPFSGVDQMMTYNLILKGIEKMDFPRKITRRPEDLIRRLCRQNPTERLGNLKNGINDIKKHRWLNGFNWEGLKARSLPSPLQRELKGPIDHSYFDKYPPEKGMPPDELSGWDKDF

[17] = biological target: T6, cGMP-dependent protein kinase 2 (Homo sapiens); settings: at 1 µM
[18] = biological target: T7, cAMP-dependent protein kinase catalytic subunit PRKX (Homo sapiens) (UniProt P51817); settings: at 0.1 µM
T7 sequence (whole entry): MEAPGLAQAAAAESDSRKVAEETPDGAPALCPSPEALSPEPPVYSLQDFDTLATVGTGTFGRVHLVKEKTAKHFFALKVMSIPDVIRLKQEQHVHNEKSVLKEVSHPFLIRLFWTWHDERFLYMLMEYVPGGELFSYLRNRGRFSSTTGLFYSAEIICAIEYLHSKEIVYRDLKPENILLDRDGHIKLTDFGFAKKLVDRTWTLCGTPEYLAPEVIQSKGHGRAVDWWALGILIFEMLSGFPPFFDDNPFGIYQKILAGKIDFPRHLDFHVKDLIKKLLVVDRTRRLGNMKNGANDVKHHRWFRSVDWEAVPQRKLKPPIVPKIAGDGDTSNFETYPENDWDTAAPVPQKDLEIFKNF

[19] = biological target: T7, cAMP-dependent protein kinase catalytic subunit PRKX (Homo sapiens); settings: at 1 µM
[20] = biological target: Rho-associated protein kinase 1 (Homo sapiens) (UniProt Q13464); settings: at 0.1 µM;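 further: values are mean percent inhibition of ROCK1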
Sequence of Rho-associated protein kinase 1 (Homo sapiens) (Q13464 2-1354 limits assumed): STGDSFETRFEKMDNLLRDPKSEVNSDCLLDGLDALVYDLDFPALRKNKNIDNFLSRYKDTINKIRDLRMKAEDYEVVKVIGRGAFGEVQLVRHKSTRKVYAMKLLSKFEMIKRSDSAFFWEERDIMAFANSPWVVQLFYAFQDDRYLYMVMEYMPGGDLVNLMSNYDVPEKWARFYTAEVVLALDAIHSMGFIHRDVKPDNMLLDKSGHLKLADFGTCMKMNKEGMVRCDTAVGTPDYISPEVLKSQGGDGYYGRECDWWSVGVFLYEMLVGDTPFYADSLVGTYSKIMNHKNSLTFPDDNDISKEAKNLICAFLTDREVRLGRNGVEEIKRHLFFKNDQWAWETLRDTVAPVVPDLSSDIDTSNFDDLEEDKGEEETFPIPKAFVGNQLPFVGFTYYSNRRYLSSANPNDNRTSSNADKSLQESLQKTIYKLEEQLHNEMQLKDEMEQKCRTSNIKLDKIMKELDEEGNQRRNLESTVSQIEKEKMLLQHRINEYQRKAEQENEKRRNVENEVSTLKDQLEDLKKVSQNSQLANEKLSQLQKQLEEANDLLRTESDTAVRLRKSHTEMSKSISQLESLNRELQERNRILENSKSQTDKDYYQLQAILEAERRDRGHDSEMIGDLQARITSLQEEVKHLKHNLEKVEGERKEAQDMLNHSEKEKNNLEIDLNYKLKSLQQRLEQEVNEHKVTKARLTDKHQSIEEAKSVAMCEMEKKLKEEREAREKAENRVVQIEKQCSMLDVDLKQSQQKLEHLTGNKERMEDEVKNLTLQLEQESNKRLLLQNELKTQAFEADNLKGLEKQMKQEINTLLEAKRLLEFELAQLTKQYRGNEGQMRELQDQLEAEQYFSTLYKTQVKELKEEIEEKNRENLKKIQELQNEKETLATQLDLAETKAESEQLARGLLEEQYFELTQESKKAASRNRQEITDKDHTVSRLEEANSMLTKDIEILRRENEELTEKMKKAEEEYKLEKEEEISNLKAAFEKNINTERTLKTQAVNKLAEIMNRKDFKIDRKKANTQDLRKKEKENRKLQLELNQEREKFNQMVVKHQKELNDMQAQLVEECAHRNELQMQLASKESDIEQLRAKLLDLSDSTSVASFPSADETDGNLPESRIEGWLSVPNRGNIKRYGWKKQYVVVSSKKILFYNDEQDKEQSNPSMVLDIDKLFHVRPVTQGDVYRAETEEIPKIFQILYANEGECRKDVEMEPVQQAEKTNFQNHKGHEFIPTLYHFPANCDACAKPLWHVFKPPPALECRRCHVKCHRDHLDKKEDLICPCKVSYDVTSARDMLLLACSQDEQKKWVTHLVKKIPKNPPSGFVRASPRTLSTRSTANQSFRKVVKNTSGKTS

Sequence of Protein kinase C beta type (Homo sapiens) (P05771 2-671 limits assumed): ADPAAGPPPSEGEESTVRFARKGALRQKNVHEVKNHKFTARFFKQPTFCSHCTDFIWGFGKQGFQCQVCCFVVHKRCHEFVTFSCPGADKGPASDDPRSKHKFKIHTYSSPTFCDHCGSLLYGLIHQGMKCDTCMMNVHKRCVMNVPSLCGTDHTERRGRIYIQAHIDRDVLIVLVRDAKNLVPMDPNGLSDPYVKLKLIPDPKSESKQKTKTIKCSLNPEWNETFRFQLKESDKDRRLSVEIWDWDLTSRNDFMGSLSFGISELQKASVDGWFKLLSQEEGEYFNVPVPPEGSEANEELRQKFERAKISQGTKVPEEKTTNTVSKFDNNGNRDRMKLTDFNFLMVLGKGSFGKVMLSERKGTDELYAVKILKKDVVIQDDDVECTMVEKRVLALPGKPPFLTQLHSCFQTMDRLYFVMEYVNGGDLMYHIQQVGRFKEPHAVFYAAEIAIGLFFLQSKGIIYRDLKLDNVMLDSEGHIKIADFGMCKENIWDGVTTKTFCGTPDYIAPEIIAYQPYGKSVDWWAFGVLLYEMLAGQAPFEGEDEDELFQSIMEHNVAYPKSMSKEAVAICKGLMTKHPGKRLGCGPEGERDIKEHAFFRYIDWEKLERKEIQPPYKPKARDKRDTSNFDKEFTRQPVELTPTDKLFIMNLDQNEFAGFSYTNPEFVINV
Sequence of Protein kinase C theta type (Homo sapiens) (Q04759 whole entry, looked up): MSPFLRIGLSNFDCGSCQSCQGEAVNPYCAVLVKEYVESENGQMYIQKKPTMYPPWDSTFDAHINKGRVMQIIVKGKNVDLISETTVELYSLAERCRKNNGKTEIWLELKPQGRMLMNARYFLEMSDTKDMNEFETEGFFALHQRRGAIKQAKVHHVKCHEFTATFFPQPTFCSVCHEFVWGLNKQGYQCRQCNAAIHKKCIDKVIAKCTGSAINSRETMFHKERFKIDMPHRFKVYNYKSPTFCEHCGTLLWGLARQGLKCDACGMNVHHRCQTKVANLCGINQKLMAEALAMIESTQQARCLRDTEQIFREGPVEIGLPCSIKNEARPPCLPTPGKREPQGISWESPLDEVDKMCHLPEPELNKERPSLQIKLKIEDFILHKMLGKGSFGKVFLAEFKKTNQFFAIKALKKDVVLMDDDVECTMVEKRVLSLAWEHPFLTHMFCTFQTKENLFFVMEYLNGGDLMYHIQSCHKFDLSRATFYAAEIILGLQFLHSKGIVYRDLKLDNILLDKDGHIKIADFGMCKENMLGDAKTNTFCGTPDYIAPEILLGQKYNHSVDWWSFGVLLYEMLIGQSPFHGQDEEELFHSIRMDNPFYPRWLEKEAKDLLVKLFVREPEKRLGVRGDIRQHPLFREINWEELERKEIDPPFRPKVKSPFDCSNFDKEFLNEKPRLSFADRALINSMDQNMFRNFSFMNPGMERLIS

Structure (SMILES) | inhibition [1] | inhibition [2] | inhibition [3] | inhibition [4] | inhibition [5] | inhibition [6] | inhibition [7] | inhibition [8] | inhibition [9] | inhibition [10] | inhibition [11] | inhibition [12] | inhibition [13] | inhibition [14] | inhibition [15] | inhibition [16] | inhibition [17] | inhibition [18] | inhibition [19] | inhibition [20]
COc1ccccc1Nc1ncc(-c2ccccc2)o1 | 3.53% | 3.88% | 3.75% | 3.4% | 3.02% | 1.12% | 1.8% | 4.01% | 5.46% | 3.84% | 2.18% | 4.57% | 4.66% | 3.64% | 1.96% | 3.07% | 2.81% | 2.55% | 3.03% | 2.99%
CCn1c(-c2nonc2N)nc2cncc(C(=O)N3CCNCC3)c21 | 0.03% | 1.74% | 0.89% | 3.06% | 3.7% | 1.85% | 3.67% | 5.23% | 6.72% | 5.57% | 4.19% | 5.65% | 4.94% | 5.91% | 9.25% | 6.28% | 7.34% | 3.9% | 3.75% | –
